# An excerpt weighted towards active compounds, which were near 1.3% of everything screened.
# 3CLpro inhibitor: SARS-CoV 3CLpro protease inhibitors, primary screen, biochemical, quenched FRET. actives 0.14% (n = 290,000). AID 1706, 2009. recombinant SARS-CoV 3CLpro, quenched FRET peptide cleavage. inhibition, % at 6 µM. Replicase polyprotein 1ab (Severe acute respiratory syndrome coronavirus), P0C6X7; in the data active = inhibition above about 12%
# CCHFV vOTU inh: CCHFV vOTU protease inhibitors, primary screen, biochemical, Pep-AMC substrate, fluorescence | Crimean-Congo hemorrhagic fever virus L polyprotein viral ovarian tumor (vOTU) protease … | inhibition, % at 11.5 µM | actives 0.55% (n = 370,000) | AID 651958, 2012; in the data active = inhibition above about 30%; also: 0% = vehicle wells with enzyme and 100% = no enzyme wells
# PrPC surface inh: inhibitors of human cell surface prion protein PrPC, primary screen, cell-based, TR-FRET | Major prion protein (Homo sapiens), P04156 | TR-FRET read-out | inhibition, % at 13.8 µM | actives 0.43% (n = 370,000); in the data active = inhibition above about 24%; also: 0% = median of the test wells and 100% = reference compound wells
# PrP 5UTR inh: inhibition of PrP 5' UTR reporter expression; cell-based PrP 5' UTR mRNA reporter, plate reader; inhibition, % (no concentration beside the values); actives 0.35% (n = 340,000); in the data active = inhibition above about 52%; also: 0 = median of the neutral control wells
# PrP 5UTR single: prion 5' UTR mRNA inhibition, cherry-pick retest; shares compounds with PrP 5UTR inh; cell-based prion protein 5' UTR reporter, plate reader; inhibition, % at 2.5 µM; actives 48% (n = 1,100); AID 504592, 2011; in the data active = inhibition above about 54%; inconclusive = no clear call, values can overlap the other calls
# Numbers without * were called inactive; ? = inconclusive; . = no result given; ! = not active in a repeat.
SMILES,3CLpro inhibitor,CCHFV vOTU inh,PrPC surface inh,PrP 5UTR inh,PrP 5UTR single
Cc1ccc2nc3c(c(C(=O)O)c2c1)CCC3,-5.4,8.9,2.3,-19.5,.
Cc1cc(C)c(S(=O)(=O)NCCc2ccncc2)c(C)c1,-10.9,-8.9,-1.1,-7.2,.
CCn1ccnc1CNC(=O)C1CCC(=O)N(Cc2cccc(C(F)(F)F)c2)C1 (stereo unspecified),-1.7,-8.7,3.1,-0.6,.
CN=c1scc(-c2cccs2)n1/N=C/c1ccccc1O,2.0,-6.2,-2.9,93.9*,90.3*
COc1ccccc1NC(=O)c1oc2ccccc2c1NC(=O)c1cc(OC)c(OC)c(OC)c1,-1.9,12.6,-0.1,56.4*,84.4*
Cc1ccc(S(=O)(=O)N2C[C@H]3C(=O)C[C@@H](c4ccc(Cl)cc4)N(S(=O)(=O)c4ccc(C)cc4)[C@H]3C[C@H]2c2ccc(Cl)cc2)cc1,.,5.8,3.0,.,.
Cc1ccc(NC(=O)c2cc3ccccc3oc2=O)cc1S(=O)(=O)N(C)C,0.9,.,.,90.4*,89.6*
COc1ccccc1CNc1nc(NCc2ccccc2OC)c2sccc2n1,.,-3.9,15.6,.,.
C=CCN=C1NN=C(c2cc(C)n(CCOC)c2C)CS1,7.4,-6.8,10.9,46.1,.
O=C(NCCN1CCCCC1)c1ccc(/C=N/O)nc1,5.8,9.9,0.7,-9.1,.
CS(=O)(=O)c1ccc(C(=O)NNC(=O)c2cc(-c3ccccc3)n[nH]2)cc1,.,6.0,0.3,-23.3,.
O=C(c1cccc(S(=O)(=O)N2CCOCC2)c1)N(CCc1ccccc1)Cc1ccccc1,.,-5.3,-1.9,-14.3,.
CC(O)CNc1ncnc2nc[nH]c12 (stereo unspecified),-0.2,-11.1,-0.5,-19.6,.
CN(C(=O)COC(=O)c1ccc(Cl)nc1)C1CCS(=O)(=O)C1 (stereo unspecified),-1.7,-3.4,-2.4,67.9*,-19.6
CCN(C[C@H]1N[C@@](Cc2ccccc2)(C(=O)OC)[C@H]2C(=O)N(C)C(=O)[C@@H]12)S(=O)(=O)c1ccc(C(C)(C)C)cc1,.,-5.9,-6.0,59.5*,-5.8
CC(C)N(Cc1cc2ccccc2[nH]c1=O)C(=O)c1cccc([N+](=O)[O-])c1,3.2,-4.9,-6.5,68.2*,-6.8
CC(=O)NN1C(=O)c2ccccc2NC1c1ccc([N+](=O)[O-])o1 (stereo unspecified),0.9,3.5,-16.2,60.9*,3.7
COCCN(C(=O)Cn1nnc2ccccc21)C(C(=O)NC1CCCCC1)c1ccc(OC)cc1OC (stereo unspecified),4.0,6.1,1.6,8.6,.
Cc1ccc(-c2cc3c(nn2)-c2ccccc2C3=O)cc1,-3.9,25.3,-9.0,75.6*,82.4*
O=C(NC(=S)NNC(=O)c1cccs1)c1ccco1,2.5,5.6,-1.7,-46.3,.
Cc1cc(-c2ccccc2)n(-c2cc(N/N=C/c3ccccc3O)ncn2)n1,4.8,4.6,-4.0,76.0*,89.6*
Cc1cc(C2=NNC(=NC3CC3)SC2)c(C)n1Cc1ccco1,6.2,3.5,-1.9,87.7*,86.9*
CN(C)C(=O)c1ccc(NC(=O)c2cccnc2)cc1,-7.4,-3.0,1.3,-9.8,.
O=C(O)c1cccc(COc2ccc3c(c2)CCC3)c1,4.0,11.1,-7.0,82.2*,88.3*
CCOc1ccc(NC(=O)c2ccccn2)cc1,-2.3,-14.0,-20.5,61.8*,72.2*
SMILES,3CLpro inhibitor,CCHFV vOTU inh,PrPC surface inh,PrP 5UTR inh,PrP 5UTR single
O=C(NC1CCCCC1)C(c1ccc(F)cc1)N(Cc1cccs1)C(=O)CN1C(=O)c2ccccc2S1(=O)=O (stereo unspecified),1.9,-15.6,12.1,-34.8,.
CN(C(=O)c1cc2ccccc2oc1=O)C1(C)CCS(=O)(=O)C1 (stereo unspecified),5.2,-16.0,0.5,81.3*,-4.4
N#Cc1c(Cl)cccc1N1CCSCC1,.,-4.9,-4.7,.,.
O=c1[nH]c(SCc2cccc([N+](=O)[O-])c2)nc2[nH]ncc12,6.7,4.1,-7.9,-4.9,.
O=C(COC(=O)C1CCC1)Nc1ccc(Cl)cn1,.,-12.5,-6.5,-19.5,.
CCc1ccc(-c2cc(C)no2)cc1S(=O)(=O)NC(C)Cc1ccco1 (stereo unspecified),0.7,19.2,4.4,-12.9,.
COc1ccc(-n2c(C)cc(C3=NNC(=NC4CC4)SC3)c2C)cc1,-0.5,11.5,9.6,-20.5,.
CC1CCCN(Cc2nc3c(c(=O)n(C)c(=O)n3C)n2CCc2ccccc2)C1 (stereo unspecified),1.2,-10.6,-1.8,-1.8,.
O=c1cc2c(nn1Cc1cccc(Cl)c1)-c1ccccc1CC2,-0.6,12.2,-3.5,57.3*,17.0
O=C(COC(=O)c1ccc[nH]c1=O)NCCC1=CCCCC1,.,19.2,6.2,3.0,.
O=C(NC1CC1)c1ccc(-c2nc3ccccc3s2)s1,2.5,8.6,-27.2,65.9*,?
Cc1ccccc1OCC(=O)Nc1cccc(C(=O)O)c1,-2.0,-15.0,0.0,76.0*,77.5*
Cn1c(=O)c2c(ncn2Cc2nnc(N)s2)n(C)c1=O,-2.5,7.5,11.6,-19.7,.
CCOC(=O)c1c(C)[nH]c(C(=O)N/N=C/c2ccc(Br)cc2)c1C,-0.3,13.5,2.2,55.1*,87.7*
C=CCSc1nnc(NC(=O)CSc2nnc(C)s2)s1,3.2,16.3,2.6,81.0*,-34.1
O=C(O)Cc1sc(Nc2ccccc2)nc1-c1ccc(Cl)cc1,0.4,19.8,-6.9,56.9*,-0.6
CN(C)CCN1C(=O)c2cccc3cc([N+](=O)[O-])cc(c23)C1=O,.,16.5,-16.7,66.4*,83.8*
COC(=O)c1oc2ccc(Br)cc2c1NC(=O)CCCN1C(=O)c2ccccc2C1=O,1.4,-4.0,6.4,56.8*,-12.3
CC(=O)N1N=C(c2cccs2)CC1c1cccs1 (stereo unspecified),-4.2,1.2,4.8,-25.0,.
CCOC(=O)C1CCN(C(c2cc3c(C)ccc(C)c3[nH]c2=O)c2nnnn2C2CCCCC2)CC1 (stereo unspecified),6.2,2.6,-1.9,-12.0,.
Oc1ccc2c3c1O[C@H]1[C@@H](O)CC[C@@]4(O)[C@@H](C2)N(CC2CCC2)CC[C@]314,.,-7.8,10.1,62.9*!,-6.5
Cc1ccnc(NC(=O)c2cc3ccccc3o2)c1,.,-10.1,0.3,58.3*,?
Cn1nnnc1SCC(=O)N1CCN(S(=O)(=O)c2ccccc2)CC1,5.6,-9.5,-8.3,71.0*,-21.6
CCOc1cc2[nH]c(=S)n(C3CC3)c(=O)c2cc1OCC,1.6,15.5,-6.9,6.8,.
